In the library only some 2.4% were active in any assay of this set; here they are far more common.
D2 PAM-1 – human D2 receptor positive allosteric modulation. DiscoveRx D2 beta-arrestin cells, luminescence, 90 min; 100% = 57 uM dopamine signal. potentiation, % (no concentration beside the values). actives 0.23% (n = 360,000). AID 624464; in the data active = potentiation above about 50%; inconclusive = mostly about 30% to 49%
Target sequence (P14416 whole entry, looked up): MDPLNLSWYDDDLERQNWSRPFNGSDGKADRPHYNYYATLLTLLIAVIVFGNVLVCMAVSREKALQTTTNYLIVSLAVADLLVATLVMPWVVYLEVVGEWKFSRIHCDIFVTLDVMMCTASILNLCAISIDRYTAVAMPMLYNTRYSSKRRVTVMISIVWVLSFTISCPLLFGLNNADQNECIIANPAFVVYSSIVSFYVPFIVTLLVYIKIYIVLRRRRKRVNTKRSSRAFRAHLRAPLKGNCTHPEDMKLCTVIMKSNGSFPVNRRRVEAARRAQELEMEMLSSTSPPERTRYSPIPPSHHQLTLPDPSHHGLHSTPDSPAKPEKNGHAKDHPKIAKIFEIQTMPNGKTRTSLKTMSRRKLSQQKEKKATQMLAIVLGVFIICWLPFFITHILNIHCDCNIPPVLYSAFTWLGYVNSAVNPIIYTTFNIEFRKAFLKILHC
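D2 cells co-treated with compound plus 50 nM dopamine (EC20) for 90 min at 37 deg C to detect potentiation. Beta-arrestin recruitment was read as enzyme-fragment luminescence after 1 h at ambient temperature. Full response was set by 57 uM dopamine.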
D2 ag-1 – activates the human D2 dopamine receptor. HEK293 T-REx D2 cells, calcium flux agonist mode. activation, % at 2 µM. actives 0.53% (n = 340,000). AID 485358;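 active = activation over 3 SD above normal in the single-dose calcium agonist read, cut at about 30% in these data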; note: 0% is about no effect
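Agonism scored from kinetic calcium signal (1 read/sec, 180 s) following compound pin transfer, after a 10 s baseline. Cells: HEK293 Trex line expressing inducible D2 receptor coupled to calcium, dye-loaded after overnight culture at 30 C.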
D2 antagonist – antagonists of human D2 dopamine receptor. inhibition, % at 10 µM. P14416. HEK293 TREx D2 cells, calcium flux, dopamine EC80. actives 2% (n = 340,000); in the data active = inhibition above about 30%; inactive = below that, where a call was filed; note: 0% is about no effect
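Measurement of antagonist activity uses fluorescent calcium dye in inducible HEK293 T-REx D2 cells: 10 s baseline, compound addition with 180 s read, EC80 dopamine addition with a further 180 s read.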
D2 ag-2 – activates the human D2 dopamine receptor | P14416 | DiscoveRx PathHunter D2 beta-arrestin, luminescence, 90 min; 100% = 57 uM dopamine signal | activation, % (concentration not given with the values) | actives 0.084% (n = 360,000); in the data active = activation above about 40%; inconclusive = between about 15% and that limit
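Agonist mode: compounds alone added to overnight-plated D2 PathHunter cells for 90 min at 37 C, with 57 uM final dopamine (EC100) defining full response. Beta-arrestin recruitment detected by chemiluminescent reagent, read after 1 h at ambient temperature.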
D2 PAM-2 – positively modulates the human D2 dopamine receptor allosterically; potentiation, % at 10 µM; actives 0.34% (n = 340,000); HEK293 T-REx D2, calcium flux, EC20 dopamine potentiation; AID 485347; P14416;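 active = potentiation over 3 SD above the plate norm, cut at about 30% in these data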; note: 0% is about no effect
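Tetracycline-induced HEK293 T-REx cells force-coupled to calcium signalling expressed D2; compounds were pin-added after a 10 s baseline, read kinetically 180 s, then an EC20 dopamine challenge followed with a further 180 s calcium read.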
D3 ag – confirmation of human D3 dopamine receptor agonists, beta-arrestin. shares compounds with D2 ag-1. DiscoveRx D3 beta-arrestin cells, luminescence, 90 min. Potency, µM (doses to about 76.9 µM), without a hit: at the highest dose activation, usual class: activators. actives 4% (n = 2,300);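 note: potency is the fitted concentration of half-maximal effect; 100% = dopamine control response; nearly all actives have a fitted effect of over 70% in size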
D2 ag-3 – counter-screen for D3 agonists: human D2 dopamine receptor agonism; DiscoveRx PathHunter D2 beta-arrestin, luminescence, 90 min; response scale: percent relative to full dopamine signal; AID 720507; Potency, µM (top dose mostly 76.9 µM), inactives show at the top dose activation, hits mostly activators; actives 5.9% (n = 2,300); shares compounds with D2 ag-1; note: potency is the fitted concentration of half-maximal effect; % of control where 0% means no effect; nearly all actives have a fitted effect of over 70% in size
Starred values were filed as active, the others as inactive; ? = inconclusive; · = no result given. Unless noted, calls come from the whole dose curve; as a rule, active = well fitted activation curve with a large enough effect; inconclusive = small, poorly fitted or top-dose-only effect; inactive = flat fitted curve, though single readings scatter.

SMILES | D2 PAM-1 | D2 ag-1 | D2 antagonist | D2 ag-2 | D2 PAM-2 | D3 ag | D2 ag-3
COc1ccc(NC(=O)c2ccc(CN3CCN(c4ccccc4)CC3)cc2)cc1 | 11 | 86* | 82* | ? | -37 | 18% | 14µM*
O=C(CN1CCN(c2ccccn2)CC1)Nc1cc(F)ccc1F | 2 | 50* | 22 | 11 | -18 | 15% | 15%
O=C(O)[C@@H]1[C@H]2C[C@H]3c4[nH]c5ccccc5c4CCN3C[C@@H]2CC[C@@H]1O | -29 | 41* | 68* | 0 | -13 | 8% | ?
CCOc1ccc(/C(C)=N/NC(=O)c2nnn(-c3nonc3N)c2-c2cccs2)cc1 | -1 | 10 | 2 | -3 | 6 | -5% | 2%
Cc1nn(-c2ccccc2)c2c1N(CC(=O)N1CCN(c3ccc(F)cc3)CC1)C(=O)CS2 | · | 0 | · | · | 9 | · | ·
CCOc1ccc(Cn2c3ccc(OC)cc3c3nc4ccccc4nc32)cc1 | 9 | 2 | 5 | 1 | 3 | · | ·
O=C(NCC(c1ccco1)N1CCN(c2ccccc2)CC1)C(=O)NC1CCCC1 (configuration not stated) | -3 | 2 | -4 | 7 | -8 | 24% | 11%
CCOC(=O)c1ccc(NC(=O)CSc2nnc(CNc3ccc(C)cc3)n2C)cc1 | 50* | 1 | -9 | 0 | -6 | · | ·
COc1ccc(-c2nc(CN3CCN(C(=O)c4ccco4)CC3)c(C)o2)c(F)c1 | 15 | 61* | 25 | ? | -16 | ? | ?
Cc1ccsc1C(=O)NNC(=O)c1ccncc1 | -26 | 0 | 6 | -2 | -2 | 0% | -4%
O=C(C1CCN(c2nnc(N3CCCC3=O)s2)CC1)N1CCN(Cc2ccc3c(c2)OCO3)CC1 | 4 | 57* | 1 | 3 | -5 | 1% | 26%
COc1cccc(NC(=O)Cn2c(=O)n(CCc3cccc(C)c3)c(=O)c3ccccc32)c1 | · | · | · | · | 2 | · | ·
Cc1ccc(-n2nc(CO)c(C(=O)NCCCCc3ccccc3)n2)cc1 | · | 1 | · | · | -2 | · | ·
COCCCNC(=O)C1CCN(S(=O)(=O)c2c(C)noc2/C=C\c2ccc(OC)cc2)CC1 | -26 | 1 | 9 | 0 | -2 | · | ·
CCN1CCC(N2CCN(c3ccc(F)cc3)CC2)CC1 | -4 | 1 | -8 | 0 | -3 | · | ·
COc1ccc(-c2noc(CN(C(=O)Cc3ccc(C)cc3)C(C)C)n2)cc1 | · | · | · | · | 11 | · | ·
Cc1sc2ncn(CC(=O)N3CCN(c4ccccc4F)CC3)c(=O)c2c1S(=O)(=O)N1CCC(C)CC1 | · | -1 | · | · | 7 | · | ·
N#C/C(=N\Nc1ccccc1)C(N)=S | -29 | 1 | 4 | -11 | -1 | -10% | -19%
COc1ccc2[nH]cc(C3N4CC5(C)CN3CC(C)(C4)C5=O)c2c1 (configuration not stated) | -3 | 58* | -22 | 0 | -14 | 3% | -2%
OC(COc1ccccc1)CN1CCN(c2ncccn2)CC1 (configuration not stated) | -8 | 9 | 39* | 0 | -5 | 15% | 10%
CC1(NC(=S)Nc2ccc3ccccc3c2)CCS(=O)(=O)C1 (configuration not stated) | 3 | 1 | 37* | 2 | -22 | -1% | 0%
O=C(C1=C(O)/C(=C/c2ccc(O)cc2)CCC1)C(F)(F)F | -11 | 1 | 23 | -7 | 2 | -21% | -4%
COc1ccccc1N1CCN(Cc2cc3c(cc2O)OCO3)CC1 | -18 | 75* | 98* | 0 | -30 | -8% | 9%
C=CCN1CCN(C(=O)c2cc3c(s2)CCC(CC)C3)CC1 (configuration not stated) | -41 | -1 | 46* | -6 | -17 | · | ·
C/C(=N\NC(=S)Nc1cccc(C)c1)c1ccco1 | -10 | 70* | 67* | 6 | -7 | -1% | -5%
SMILES | D2 PAM-1 | D2 ag-1 | D2 antagonist | D2 ag-2 | D2 PAM-2 | D3 ag | D2 ag-3
N#CC[C@H](Cc1ccccc1)N1CCN(CCc2ccccc2)CCC1=O | -20 | 50* | 34* | -2 | -17 | 15% | 1%
COc1ccc(N2CC(NC(=O)C(=O)c3c[nH]c4ccccc34)CC2=O)cc1 (configuration not stated) | · | 0 | · | · | -11 | · | ·
Cc1ccc(/C=C2/NC(=O)N(Cc3ccccc3F)C2=O)s1 | -4 | 7 | 21 | -1 | -4 | -4% | 0%
COc1ccccc1C(=O)NCC(=O)N/N=C/c1cn[nH]c1-c1ccccc1 | 8 | 67* | 22 | 5 | -22 | 8% | 3%
O=C(O)CCc1nc2ccccc2c(=O)[nH]1 | -5 | 29 | 21 | -2 | -15 | -21% | -4%
Cc1cc(C)nc(/N=C(\N)Nc2ccc([N+](=O)[O-])cc2)n1 | -2 | 15 | 37* | 1 | -9 | -7% | -4%
CC(C)c1ccc(S(=O)(=O)N2CCN(CC(O)CN3CCOCC3)CC2)cc1 (configuration not stated) | -6 | 0 | -2 | -5 | 1 | · | ·
CCN(Cc1nc(-c2ccc(OC)c(OC)c2)no1)S(=O)(=O)c1ccc(OC)cc1 | · | 2 | · | · | 5 | · | ·
CCOC(=O)c1cnn(-c2ccc(C(=O)Nc3ccc(OC(F)(F)F)cc3)cc2)c1N | · | · | · | · | -4 | · | ·
FC(F)(F)c1ccccc1NC(=S)N1CCCC1 | -4 | 0 | 8 | -3 | -1 | · | ·
S=C(Nc1ccc(Oc2ccccc2)cc1)N1CCN(c2ccccn2)CC1 | 0 | 13 | -31 | 1 | 7 | 18% | 4%
CCOC(=O)N1CCc2c(sc(NCc3ccc(N(C)C)cc3)c2C(=O)Nc2ccc(OC)cc2)C1 | · | 1 | · | · | 11 | · | ·
CO/N=C/NC(=O)NOCc1ccc(Cl)cc1Cl | 12 | 1 | 27 | 2 | 10 | · | ·
Nc1nc(N2CCN(Cc3ccccc3)CC2)n[nH]1 | ? | 94* | -19 | 68* | -27 | ? | 4.5µM*
CCOc1ccc(-c2cc(C(=O)NCCc3ccccc3)c3c(-c4ccc(C)cc4)[nH]nc3n2)cc1 | · | -2 | · | · | 11 | · | ·
COc1cccc(OCC(O)CN2CCN(c3ncccn3)CC2)c1 (configuration not stated) | 3 | 78* | 69* | ? | -17 | 15% | ?
Cc1[nH]n(-c2ccccc2)c(=O)c1C1(C(F)(F)F)C(=O)N(c2ccc(F)cc2)C2=C1C(=O)CC(C)(C)C2 (configuration not stated) | -15 | 5 | 11 | 1 | -10 | 12% | -6%
CN(c1ncnc2onc(-c3cccc(Cl)c3)c12)C1CCCCC1 | · | 0 | · | · | 2 | · | ·
O=C(NCCCN1CCN(c2ccccc2F)CC1)Nc1ccccc1[N+](=O)[O-] | -17 | 73* | 99* | ? | -25 | 17% | ?
